Values joined by “and” are separate entries in the source; they are usually repeats but may differ in a detail not shown here. Equal values may be shown once. Hit rate of the full screen: of about 290,000 compounds, about 1,800 (0.62%) were called active. This is one part of a sample in which actives are shown more often than they occur. Unmarked numbers belong to inactive results. Rule as the data show it: active = inhibition above about 50%; inactive = the rest.

The record followed here is PubChem BioAssay AID1566 (Sanford-Burnham Center for Chemical Genomics, 2009).

A short description of this assay: inhibition of NOD2-driven NF-kB reporter – cell-based, luminescence, uHTS, HEK293 (AID 1566). As to conditions: HEK293 NOD2/NF-kB luciferase reporter, at 4 µM, stronger effect = higher value.
With `O=C(CN1C(=O)NC2(CCCC2)C1=O)N1CCN(S(=O)(=O)c2ccccc2Br)CC1`, the inhibition is 3.9%.

For `N#Cc1ccccc1NC(=O)C1SC(=Nc2ccccc2)C(C(=O)Nc2ccc(Cl)cc2)=C1N` (stereo not drawn), the inhibition was 50.7% (active).

Consider `COc1ccccc1NCC(=O)N/N=C/c1c(O)ccc2ccccc12`, for which the inhibition was 25%.

Regarding `CCOC(=O)C(=CNc1ccc(NC2=NCC(C)S2)cc1)C(=O)OCC` (stereo not drawn), the inhibition is 55.5% (active).

For the molecule `O=C(NC1=C(Nc2ccc(F)cc2)C(=O)c2ccccc2C1=O)c1ccc(Cl)cc1`, the inhibition was -10.9%.

Take `O=C1OCCC1Sc1nnc(-c2cccnc2)n1-c1ccccc1F` (stereo not drawn): the inhibition is 13.6%.

Regarding `Cc1cc(-c2csc(N)n2)c(C)n1Cc1ccco1`, the inhibition is 1.7%.

In the case of `O=C1CCCN1CCC1CCN(C(=S)Nc2ccc(F)cc2)CC1`, the inhibition is 1.1%.

Take `COC(=O)C1=C(C)NC(C)=C(C(=O)OC)C1c1ccccn1`: the inhibition was 2.3%.

`O=C(Nc1ccc2cn[nH]c2c1)c1ccc(Cl)c(S(=O)(=O)N2CCOCC2)c1`: the inhibition is -3.7%.

As to `CN1/C(=C\C=C(/C#N)C(=O)Nc2ccc(Cl)cc2)C(C)(C)c2ccccc21`, the inhibition is 50.6% (active).

`Cc1nc2cc(N3CCCCC3)c(NC(=O)c3ccncc3)cc2c(=O)n1Cc1ccccc1`: the inhibition was 10.5%.

As to `O=C(Nc1nc2ccc(F)cc2s1)c1cccs1`, the inhibition is -118%.

As for `CCCCn1c(=O)c(CCC(=O)OCC(=O)Nc2cccc3ccccc23)nc2ccccc21`, the inhibition was 15.7%.

Regarding `COc1ccc(/C=N/n2cnc3c([nH]c4ccc(F)cc43)c2=O)cc1CN1CCCC1`, the inhibition is 12.1%.

On to `O=C(O)Cc1sc(NCCc2ccccc2)nc1-c1ccc(F)cc1`, for which the inhibition is -6.1%.

Consider `CCN(CC)S(=O)(=O)c1cc(NC(=O)C(CC(C)C)NC(N)=O)ccc1C` (stereo not drawn), for which the inhibition was 57.5% (active).

For the molecule `O=C(Nc1ccc(C(=O)OC2CCCCC2)cc1)c1ccncc1`, the inhibition is 61.2% (active).

For the molecule `Cc1ncc(CO)c(/C=N/NC(=O)c2ccc(O)cc2)c1O`, the inhibition is -8.9%.

With `CCn1cnc2cc(NS(=O)(=O)c3ccc(OC)c(OC)c3)ccc21`, the inhibition is 0%.

Turning to `Cc1ccc[n+](C(C)C(=O)c2ccc(-c3ccccc3)cc2)c1` (stereo not drawn), the inhibition was 23.2%.

With `Nc1cccc(Oc2ccc3c(c2)C(=O)NC3=O)c1`, the inhibition was -12.7%.

In the case of `O=C(CCc1n[nH]c(=O)[nH]c1=O)N/N=C/c1ccco1`, the inhibition was 11.3%.

Consider `O=C(O)c1ccccc1C(=O)c1ccc(Cl)cc1`, for which the inhibition is 1%.

Take `O=C(CNC(=O)C1COc2ccccc2O1)N/N=C/c1ccc(O)cc1O` (stereo not drawn): the inhibition is 8.2%.

For `Cc1nn(C)c(C)c1CCC(=O)N1CCCC(C(=O)c2cccc(OC(C)C)c2)C1` (stereo not drawn), the inhibition is 14.2%.

For `O=C(c1ccc(S(=O)(=O)Cc2ccccc2F)c([N+](=O)[O-])c1)N1CCCCCC1`, the inhibition was 22.6%.

As to `COc1ccc(NC(=O)C(Cl)=C(Cl)Cl)cn1`, the inhibition is -25.2%.

Consider `Cc1nc2scc(C)n2c(=O)c1S(=O)(=O)Nc1ccc(N2CCOCC2)c(Cl)c1`, for which the inhibition was 51.2% (active).

In the case of `Nc1ccc(-c2nc3c(Cl)c(N)ccc3[nH]2)cc1`, the inhibition is -6.6%.

As to `CCNC(=S)N1CCN(CC(=O)Nc2ccc(OC)cc2)CC1`, the inhibition is -3.6%.

`O=S(=O)(c1ccc(Cl)cc1)N1CCN(S(=O)(=O)N2CCCCCC2)CC1`: the inhibition was -1.1%.

Consider `O=C(c1ccc(Br)c([N+](=O)[O-])c1)N1CCN(Cc2ccccc2)CC1`, for which the inhibition is 10%.

Regarding `CCn1cc(/C=C(\NC(=O)c2ccc(OC)cc2)C(=O)N2CCOCC2)c2ccccc21`, the inhibition was 11.3%.

On to `Cc1ccc(NC(=O)c2ccc3ccccc3n2)cc1S(=O)(=O)N(C)C`, for which the inhibition is -57.9%.

With `Cc1cc(C)nc(SCC(=O)Nc2ccnc3ccccc23)n1`, the inhibition was 50.5% (active).

For the molecule `CNC(=O)NNC(=O)c1csc(-c2ccc(C(F)(F)F)cc2Cl)n1`, the inhibition was 14.2%.

Consider `O=C(NC1CCCCCC1)c1ccc(OCC2CCCO2)cc1` (stereo not drawn), for which the inhibition was -82%.

As to `CC(=O)c1c(C)[nH]c(C(=O)Nc2nc(-c3ccc(Cl)cc3)cs2)c1C`, the inhibition was 31.2%.

Take `COc1ccccc1-n1c(-c2ccccc2)c[n+]2c1CCc1ccccc1-2`: the inhibition is 49% and 41.3%.

Regarding `c1cc[n+](CCCC[n+]2ccccc2)cc1`, the inhibition is 7.6%.

For the molecule `Cc1noc(C)c1COC(=O)COc1cccc2c1OC(C)(C)C2`, the inhibition is 6.1%.

On to `Cc1cccc(NS(=O)(=O)c2ccc(NC(=O)N3CCCCC3)cc2)c1`, for which the inhibition was 33.7%.

On to `COc1ccc(CN(C)S(=O)(=O)c2nnc(NC(=O)c3cccc(F)c3)s2)cc1OC`, for which the inhibition is 44.4%.

For the molecule `O=C(NC1CCCCCCC1)c1cc(F)c(F)cc1Cl`, the inhibition is -57.3%.

In the case of `C#CCOc1c(Cl)cc(/C=C2/C(=O)ON=C2C)cc1OC`, the inhibition is 6.6%.

`COc1ccc(/C=N/n2c(C)nc3ccccc3c2=O)cc1`: the inhibition is -11.4%.

On to `O=C(O)c1ccccc1C(=O)Nc1ccc(Oc2ccccc2)cc1`, for which the inhibition was 7.7%.

For the molecule `C/C(Cn1nnc([N+](=O)[O-])n1)=N\NC(=O)c1cccc(Cl)c1`, the inhibition is 48.8%.

As to `Cc1ccc(C(=O)N/C(=C\c2ccc(-c3ccccc3[N+](=O)[O-])o2)C(=O)NCCN(C)C)cc1`, the inhibition is 50.5% (active).

With `COCCCN=C1NN=C(c2cc(C)n(Cc3ccco3)c2C)CS1`, the inhibition was -60.2%.

In the case of `COc1ccccc1NC(=O)c1sc2nc(N3CCOCC3)c3c(c2c1N)CCCC3`, the inhibition is 50% (active).

In the case of `COc1ccc(N2C(=O)NC3CC2(C)Oc2ccccc23)cc1` (stereo not drawn), the inhibition is 15.5%.

As for `Cc1sc2ncnc(NC3CCN(Cc4ccccc4)CC3)c2c1C`, the inhibition was 36.9%.

Take `Nc1ncc(-c2ccccc2)c(-c2ccc(OCc3ccccc3)cc2O)n1`: the inhibition was 13.4%.

Turning to `CC[n+]1c(/C=C/c2ccc(N(C)C)cc2)ccc2ccccc21`, the inhibition is 17.2%.

As for `Cc1cc(C(=O)COC(=O)c2cccnc2Cl)c(C)n1CC1CCCO1` (stereo not drawn), the inhibition was 55.8% (active).

Take `COc1ccc(CC(=O)Nc2cccnc2)cc1`: the inhibition was -3%.

Turning to `COc1ccc(-c2nc3c(c(SCC(=O)N4CCOCC4)n2)Cc2c(CO)cnc(C)c2O3)cc1`, the inhibition is 32%.

On to `CCOC(=O)CC1C(=O)NCCN1c1nc2c(C)cccn2c(=O)c1/C=C1\SC(=S)N(CC(C)C)C1=O` (stereo not drawn), for which the inhibition is 51.8% (active).

On to `O=C(NC(=S)Nc1nc2c(s1)CCCC2)c1ccccc1`, for which the inhibition is -7.3%.

As for `CC1(C)CC(=O)C=C(N2CCN(C3=CC(=O)CC(C)(C)C3)CC2)C1`, the inhibition is -10.7%.

In the case of `CC(=O)Oc1ccc(OC(C)=O)c2c1CC(C)=C(C)C2`, the inhibition was 33.6%.

Turning to `COc1ccccc1/C=C/C(C)=O`, the inhibition was -13.4%.

For `CCN1C(=C2C(=O)c3ccccc3C2=O)C=Cc2ccccc21`, the inhibition was 2.2%.

`COc1ccc(NC(=O)c2c(NC(=O)CNCc3ccco3)sc3c2CCC3)cc1`: the inhibition was 6.3%.

On to `COc1ccccc1N1C(=O)c2ccc(C(=O)Nc3ccccc3O)cc2C1=O`, for which the inhibition was -3.6%.

Take `CCC(=O)C1CCCN(C(=O)c2ccc3nc(-c4cccc(OC)c4)oc3c2)C1` (stereo not drawn): the inhibition is -51.5%.

For the molecule `NC(=O)CSc1nc2ccccc2c(=O)n1Cc1ccccc1`, the inhibition was 5.3%.

Turning to `CC(=O)NS(=O)(=O)c1ccc(NS(=O)(=O)c2ccc3ccccc3c2)cc1`, the inhibition was 0.7%.

In the case of `Cn1c(=O)cc(NCCc2ccccc2)[nH]c1=O`, the inhibition was -8.7%.

`Cc1ccc(NC(=O)C2=NNC(=O)CC2)cc1F`: the inhibition was -17.2%.

Regarding `CCn1c(=O)c(C(=O)Nc2cnccn2)c(O)c2ccccc21`, the inhibition is 18.7%.

With `CNC(=O)CSc1nc2[nH]ncc2c(=O)[nH]1`, the inhibition was 10.9%.

On to `COCCn1c(C)cc(C2=NNC(=NC3CC3)SC2)c1C`, for which the inhibition was 94% (active).

Turning to `Clc1ccc(-n2ncc3c(N4CCCC4)ncnc32)cc1`, the inhibition was 17.1%.

Regarding `C=CCNC(=S)NNC(=O)COc1ccc2cc(Br)ccc2c1`, the inhibition is -39.9%.

For the molecule `COc1ccc([N+](=O)[O-])c(S(=O)(=O)c2ccc(Cl)cc2)n1`, the inhibition was 60.3% (active).

With `O=C(COc1ccccc1)Nc1nc(-c2ccc(S(=O)(=O)N3CCOCC3)cc2)cs1`, the inhibition is 25.3%.

As to `Cc1cccc(NC(=O)CSc2ncnc3sc(C)c(C)c23)n1`, the inhibition was 36.5%.

Turning to `CCN(CC)CCNC(=O)c1ccc(NC(=O)Nc2cccc3ccccc23)cc1`, the inhibition was -10.7%.

With `CCOc1cc(/C=C2\C(=N)N3N=C(C)SC3=NC2=O)ccc1OCCOc1cccc(OC)c1`, the inhibition was 7.2%.

Regarding `Cc1cc(N2CCCC2)ccc1NC(=O)COc1cccc(C(F)(F)F)c1`, the inhibition was 60.3% (active).

For the molecule `CCOC(=O)Cc1csc(NS(=O)(=O)c2cc(Cl)ccc2Cl)n1`, the inhibition was -18.2%.

Regarding `O=C(CNc1ccc(F)cc1)N/N=C/c1c(O)ccc2ccccc12`, the inhibition was 53.5% (active).

Take `O=S(=O)(Nc1cc(Sc2ncn[nH]2)c(O)c2ccccc12)c1ccccc1`: the inhibition is 19%.

`COc1cc(/C=C2\COC/C(=C\c3ccc(O)c(OC)c3)C2=O)ccc1O`: the inhibition was 2%.

Regarding `CCN(CC)C(=O)c1ccc2c(=O)n(CCOC)c(=S)[nH]c2c1`, the inhibition is 17.5%.

For `CCOC(=O)N1CCC(N2CCN(Cc3ccc(C)o3)C(CCO)C2)CC1` (stereo not drawn), the inhibition is 2.4%.

As for `CCN(CC(=O)Nc1ccc(N2CCOCC2)cc1)C(=O)c1ccc(C#N)cc1`, the inhibition is 0.4%.

`O=C(c1ccc(Cl)c([N+](=O)[O-])c1)N1CCN(c2ccccn2)CC1`: the inhibition is 6.3%.

Regarding `CCN(CC)C(=O)c1ccc2c(=O)n(Cc3cccc(Br)c3)c(=S)[nH]c2c1`, the inhibition is 58.7% (active).

Turning to `Cc1ccc(NC(=S)N(C)C)cc1C`, the inhibition is -14.4%.

Turning to `Cn1ccnc1C(=O)c1ccc(S(=O)(=O)N2CCCC2)cc1`, the inhibition was 14.8%.

Regarding `Cc1ccc(-n2c(C)cc(/C=N/NC(=O)c3ccncc3)c2C)c(C)c1`, the inhibition is 7%.

With `CN1CCc2nc(NC(=O)COc3ccc4ccccc4c3)sc2C1`, the inhibition was -39.7%.

As for `COc1ccc(NC(=O)CO/N=C(\C)c2cccs2)cc1`, the inhibition was -10.2%.

As for `Cc1cc(CNC(=O)c2cccc([N+](=O)[O-])c2C)c2ccccc2n1`, the inhibition was 31.5%.

Broadly, the inhibition is the change of the read-out against control, counted positive when it falls.
